# Test results from paper PMC7819943, “Rice protein-binding microarrays: a tool to detect cis-acting elements near promoter regions in rice”.
# The full ranking holds about 68,000 sequences; the median of “fluorescence intensity (a.u.)” is about 9,100, and the highest 2% start at about 16,000. Only a selection was taken, and the highest values are over-represented in it overall.
# Molecular target: OsWRKY34 (Oryza sativa, UniProt Q0JBA9 1-250)
# Experiment: protein-binding microarray (RPBM); PBS, 2% BSA, 51.3 ng/ul salmon testes DNA, 50 uM zinc acetate, 200 nM TF, 25 C, 1 h; high values mean tight binding
# Conditions: protein: recombinant; tags: N-terminal polyhistidine and DsRed monomer fusion (pET32a); label: CyDye5-dUTP incorporated in the synthesized complementary strand; 3' TTTTT single-stranded linker to array surface; dsDNA, one strand shown
# Outline: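 In PBS with 2% BSA, salmon testes DNA and 50 µM zinc acetate, 200 nM protein was incubated on a custom Agilent array at 25 °C for 1 h and then washed off. The array had been made double-stranded by primer extension with Cy5-dUTP and blocked with 2% BSA. The proteins were transcription factors fused N-terminally to polyhistidine and DsRed, expressed in E. coli BL21-CodonPlus and purified on Ni–NTA. The binding signal is per-feature fluorescence intensity (arbitrary units) from an Axon 4000B scanner.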
# OsWRKY34, sequence (Q0JBA9 entry or part of it): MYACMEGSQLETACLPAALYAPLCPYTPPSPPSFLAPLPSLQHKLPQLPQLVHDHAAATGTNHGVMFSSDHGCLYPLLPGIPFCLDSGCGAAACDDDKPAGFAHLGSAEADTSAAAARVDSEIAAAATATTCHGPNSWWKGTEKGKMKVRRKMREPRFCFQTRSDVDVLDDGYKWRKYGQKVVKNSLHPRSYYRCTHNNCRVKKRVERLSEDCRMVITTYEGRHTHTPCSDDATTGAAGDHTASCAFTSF
row,Sequence,binding signal
1,AGTAATTTGACTTTTTCCTTAATCAAACTTCTTTAAGTTTCGGAGTCACCTAGTGCAG,10600 fluorescence intensity (a.u.)
2,GTCCGCTTCCATTGGGAGCGCGGCTACTGGCTGGGTTTACCGGAGTCACCTAGTGCAG,8770 fluorescence intensity (a.u.)
3,CAGCAGCAGTGGTGGTGGTGGTTTTGGTAGTGGCTGGGAGCGGAGTCACCTAGTGCAG,9780 fluorescence intensity (a.u.)
4,TTTAATGTATGGTGCCGTTGACTTTTTTTATCAATATTTGCGGAGTCACCTAGTGCAG,41200 fluorescence intensity (a.u.)
5,TACATGTGGGTCCCATGGGTTTTATTATCTTTTTCGGATCCGGAGTCACCTAGTGCAG,9360 fluorescence intensity (a.u.)
6,GGCTGCTATATTGACCTTGCTCTTATTCCTTCATTCAATTCGGAGTCACCTAGTGCAG,10500 fluorescence intensity (a.u.)
7,TCTCTCTTTTTTTAAGCACCTTTTCTGCCTTTTTTCTTTTCGGAGTCACCTAGTGCAG,12200 fluorescence intensity (a.u.)
8,TGTGGTGGAGGCCGGCTGGGTTCTCTTGGGGTTTGGCCGGCGGAGTCACCTAGTGCAG,10400 fluorescence intensity (a.u.)
9,GATCCGCGGCGCGGGTGGGGTTGTGGGGCGGGCGGAGATGCGGAGTCACCTAGTGCAG,19200 fluorescence intensity (a.u.)
10,GCCAAGCCTTTTTCTTCTACTCTTTTTGGCATGGAACTCACGGAGTCACCTAGTGCAG,8350 fluorescence intensity (a.u.)
11,TATTAAATCATTTAATTTTAGCTATTGTTTTTTATTTATTCGGAGTCACCTAGTGCAG,9250 fluorescence intensity (a.u.)
12,GAGTGCCATTGAATCCTTCTGTTGCGTTGACCACCAAATGCGGAGTCACCTAGTGCAG,16500 fluorescence intensity (a.u.)
13,TGACATTTAAATTCTGTTTCTCTCTTTGTGTTTTAGTTCCCGGAGTCACCTAGTGCAG,9720 fluorescence intensity (a.u.)
14,GCACCCCTGTTTTCTCAGCGATCATGGCTGTAATACTGAACGGAGTCACCTAGTGCAG,8070 fluorescence intensity (a.u.)
15,TTTCGTGATTTTCCCCGGTTGGCCACTACTTTTGCGATTTCGGAGTCACCTAGTGCAG,9570 fluorescence intensity (a.u.)
16,CGATGACAAGTTGACGCACCTTGGGTGTACTTTTTCCTTCCGGAGTCACCTAGTGCAG,8280 fluorescence intensity (a.u.)
17,GGATGAGGAGGAGGGTGTGGAGGAGGAGGAGGAGGAGGTGCGGAGTCACCTAGTGCAG,11500 fluorescence intensity (a.u.)
18,GCTTCTACAATCGGATGGATTCACCATTGATTCTCGTTTTCGGAGTCACCTAGTGCAG,8940 fluorescence intensity (a.u.)
19,TTAATTATATGCTAATGGCTAACCTTATTTTACGTATCTTCGGAGTCACCTAGTGCAG,8180 fluorescence intensity (a.u.)
20,TTTTTTTTTTTTGTTGGGCTTGTGACTTGTGGGGTGTGCACGGAGTCACCTAGTGCAG,11600 fluorescence intensity (a.u.)
21,ACCGGCCCAGAACAGTTGGGCAGCCCACGAAGTCACCAACCGGAGTCACCTAGTGCAG,8540 fluorescence intensity (a.u.)
22,ATCCCAAAATAATGTGTTCGGGTGGGCGGGCGGGAAATATCGGAGTCACCTAGTGCAG,23000 fluorescence intensity (a.u.)
23,GCTGTCGTTGAATTTTTGTTTGTTTTCTTGGCGTGTTGCACGGAGTCACCTAGTGCAG,13300 fluorescence intensity (a.u.)
24,TGGAGGGGAGTGGGATCGCGATCACGGGTGGGGCGTCGGACGGAGTCACCTAGTGCAG,13100 fluorescence intensity (a.u.)
25,TATACAATTGCCTTACCTGTCCCCACCTGTCACATGCCTCCGGAGTCACCTAGTGCAG,9460 fluorescence intensity (a.u.)
26,CTCGTGTGTCTTGCGGGCGGGTGATCTTTCCACATACAGACGGAGTCACCTAGTGCAG,19200 fluorescence intensity (a.u.)
27,CTCGCTTTTCTCTTTTTTGATACTGTCTCGTGGTTTCTTGCGGAGTCACCTAGTGCAG,18400 fluorescence intensity (a.u.)

row,Sequence,binding signal
1,GATCGAATCGAATAGAGTACATTCTCTACAGGGGAGGGGACGGAGTCACCTAGTGCAG,9760 fluorescence intensity (a.u.)
2,AGAGATGCGTGTGTAGGCGGCGGGGAGGGGAGGGCTGTGACGGAGTCACCTAGTGCAG,17700 fluorescence intensity (a.u.)
3,GGATTTTAAGTTTTTACTTGCACTGTTTGACCATTCGTCTCGGAGTCACCTAGTGCAG,9200 fluorescence intensity (a.u.)
4,GATTCTACTGCCCCGTTGACTAATTGTCTTCGTCAGGATCCGGAGTCACCTAGTGCAG,17900 fluorescence intensity (a.u.)
5,ACTCACGCTTTAACACCAGGAATCTTATCTCTATCTCATCCGGAGTCACCTAGTGCAG,8460 fluorescence intensity (a.u.)
6,ATTCGTGCTCAGTTGTTTCTTTTCCAACTCCGGCGTCCTCCGGAGTCACCTAGTGCAG,8150 fluorescence intensity (a.u.)
7,TTGACATAAATTTTCAACCAACCCGTTGTTTTTGTTTTACCGGAGTCACCTAGTGCAG,9250 fluorescence intensity (a.u.)
8,TTCTTGATCTTTCTGGTTTCTACTGGTTGATTGTACACTTCGGAGTCACCTAGTGCAG,8500 fluorescence intensity (a.u.)
9,CAATTCACGCCACCCGCTCCGCCTCTCGCCGCCTCGACCGCGGAGTCACCTAGTGCAG,11000 fluorescence intensity (a.u.)
10,AATTTATAACCGTGACCTGCTGCCATATGCTAACCGTTTACGGAGTCACCTAGTGCAG,8260 fluorescence intensity (a.u.)
11,ACTGCCCTTATCATTTCCGATTCCGTTTCCGAGAAAATATCGGAGTCACCTAGTGCAG,9240 fluorescence intensity (a.u.)
12,CCATTGTGTCATTCAGTTATTGTTACTTTCAGTTGTTCTACGGAGTCACCTAGTGCAG,12200 fluorescence intensity (a.u.)
13,AACATAACTGTCTTCTTCCATTTGTATGTCATGTTTCTGTCGGAGTCACCTAGTGCAG,10700 fluorescence intensity (a.u.)
14,TGGATGATTTTGCCATTTTTTTCATTGCTGGTGCGGTGGTCGGAGTCACCTAGTGCAG,8460 fluorescence intensity (a.u.)
15,ATAACTCGGGTCGGACTCGGACCTCAGGCCCACGTATTCCCGGAGTCACCTAGTGCAG,8400 fluorescence intensity (a.u.)
16,GGCGGCGCGGGTTTAGCGGGATGGGGAGGCGGCGAGTGGCCGGAGTCACCTAGTGCAG,8140 fluorescence intensity (a.u.)
17,CACACACACTCCACTACTCCACTGCACTGCAGTCTCTCTCCGGAGTCACCTAGTGCAG,10100 fluorescence intensity (a.u.)
18,AATTACTATAACACATCTTCCTAACAAATGCACCTCAATACGGAGTCACCTAGTGCAG,8050 fluorescence intensity (a.u.)
19,TTTTCTCTCCTGTTTTGGGAGGGTTTTCCACGTTAAATCTCGGAGTCACCTAGTGCAG,8230 fluorescence intensity (a.u.)
20,TCCTGTGTTTTGCAATCCTCTGTTTTTACACTTGCATTCCCGGAGTCACCTAGTGCAG,10400 fluorescence intensity (a.u.)
21,TGGAAAGAGGAGGGCGGGGAGAGGACTGGGGAGGGCGGGGCGGAGTCACCTAGTGCAG,17700 fluorescence intensity (a.u.)
22,GTCGCTTGTCGTTGTTGCCCTGAACTGTTGGTGCTGGTTCCGGAGTCACCTAGTGCAG,9320 fluorescence intensity (a.u.)
23,GCTCACCTAACCCATTCACGTGGCGCCAAACCCTCAGGGGCGGAGTCACCTAGTGCAG,8250 fluorescence intensity (a.u.)
24,GGTGTGGGGCCCACCTGCAGCCTCACATCGGCACCAGCTGCGGAGTCACCTAGTGCAG,18600 fluorescence intensity (a.u.)
25,GGTGTTAGCTTTAGGTTTTGGTGTTTGGTTGGGTAATTTTCGGAGTCACCTAGTGCAG,17300 fluorescence intensity (a.u.)
26,TCTCTCTCACTCTTCCGGTCTTCCCTGGGCAGGCTAGCCGCGGAGTCACCTAGTGCAG,8840 fluorescence intensity (a.u.)
27,CAACCCCTTACTTCATCACCTACTCATGTCAACACATAGCCGGAGTCACCTAGTGCAG,8850 fluorescence intensity (a.u.)
